Experimental data: ChEMBL document CHEMBL1157539, “Thousands of chemical starting points for antimalarial lead identification” (Nature, 2010)

tested on: Plasmodium falciparum; assay: GSK_TCMDC: Inhibition of Plasmodium falciparum 3D7 in whole red blood cells, using parasite LDH activity as an index of growth. Test compounds present at 2uM; type: functional

SMILES	Inhibition
O=C(COc1ccc(C(=O)c2ccccc2)cc1)Nc1nccs1	94%
O=C(Cc1c[nH]cn1)Nc1cccc(-c2cccc(-c3nc4ccccc4[nH]3)c2)c1	97%
COc1ccc(CNCc2ccccc2)cc1-c1ccc(S(=O)(=O)NCCN2CCCC2)s1.O=C(O)C(F)(F)F	100%
CN(C)c1cccc2c1nc(-c1ccco1)n2CC1CCCN1.O=C(O)C(F)(F)F (configuration not stated)	86%

tested on: Plasmodium falciparum; assay: GSK_TCMDC: Inhibition of Plasmodium falciparum Dd2 in whole red blood cells, using parasite LDH activity as an index of growth. Test compounds present at 2uM; type: functional

SMILES	Inhibition
COc1cccc(-c2cc(C(F)(F)F)n3ncc(C(=O)Nc4cc(C)ccc4O)c3n2)c1	99%
Cc1nc(N)nc(N)c1CCCOc1ccccc1Br	5%
O=C(NC1CCCc2ccccc21)[C@@H]1CCCN1C(=O)c1ccc(O)c(-c2ccc(Cl)c(Cl)c2)c1 (some centres not stated)	99%
Cc1csc(NC(=O)c2cn(-c3ccccc3)nc2-c2cccs2)n1	12%
CC1CCN(C(=O)CSc2nc(-c3ccc(C(C)C)cc3)no2)CC1	84%
COc1ccc(CCn2c(=N)c(C(=O)NCc3cccnc3)cc3c(=O)n4ccccc4nc32)cc1	5%
COc1ccc2nc(C)cc(Nc3ccc(Cl)cc3)c2c1	3%
CC(C)OC(=O)c1ccc(NC(=O)N[C@@H](Cc2ccc(O)cc2)C(=O)NC2CCC(CCN3C4CCC3c3ccccc34)CC2)cc1.O=C(O)C(F)(F)F (some centres not stated)	67%
Cc1sc2nc(CN3CCCC3)nc(-n3c(NCCO)nc4ccccc43)c2c1C	11%
CCc1cn2c3c(cc(C(=O)N[C@@H](Cc4ccccc4)[C@H](O)CNC(C)C)cc13)N(C)S(=O)(=O)C2.O=CO	98%
Cc1cccc2nc(-c3cccc(-c4cccc(NC(=O)CNc5ccc(C(N)=O)cc5)c4)c3)[nH]c12	56%
CCCCn1c(=N)c(C(=O)NCc2cccnc2)cc2c(=O)n3cccc(C)c3nc21	47%
O=C(c1ccc(-c2cccc(-c3nc4cc(F)ccc4[nH]3)c2)cc1)N1CCCCC1CN1CCC(O)C1 (configuration not stated)	0%
CCN(CCCN1CCCCC1)c1cc(C)nc(Nc2ccc(C)c(Br)c2)n1.O=C(O)C(F)(F)F	98%
N#Cc1ccc2c(c1)CN(C1CCC(NC(=O)/C=C/c3cc(C(F)(F)F)cc(C(F)(F)F)c3)CC1)CCC2 (configuration not stated)	4%
CC(NC(=O)c1ccc(O)c(-c2ccc(Cl)c(Cl)c2)c1)C(=O)NC1CCCCC1 (configuration not stated)	82%
CS(=O)(=O)Cc1ccc(Nc2nccc(-c3c(-c4cccc(C(=O)Nc5c(F)cccc5F)c4)nn4ccccc34)n2)cc1	92%

SMILES	Inhibition
Br.Cc1cccc2c(CON3C(N)=NC(N)=NC3(C)C)cccc12	94%
O=C(NCc1cccc2ccccc12)c1ccc(CNC2CCN(Cc3ccccc3)CC2)cc1.O=C(O)C(F)(F)F	88%
Cc1cccc2nc(-c3cccc(-c4ccc(CNCCc5ccncc5)cc4)c3)[nH]c12.O=C(O)C(F)(F)F	100%
Cn1nc(-c2ccc(NC(=O)Nc3cc(C(F)(F)F)cc(C(F)(F)F)c3)c(F)c2)c2cnc(NCCN3CCOCC3)nc21.O=C(O)C(F)(F)F	37%
c1ccc(Oc2ccc(Nc3ccnc4ccc(-c5ccco5)cc34)cc2)cc1	32%
CCN(CC)CCCNc1ncc2c(-c3ccc(NC(=O)Nc4cc(C(F)(F)F)ccc4F)c(F)c3)nn(C)c2n1.O=C(O)C(F)(F)F	68%
O=C(Cc1ccccc1)NC(Nc1ccc([N+](=O)[O-])cc1)C(Cl)(Cl)Cl (configuration not stated)	100%
COc1ccc(CNCc2ccc(-c3ccc(-c4nc5cc(C(F)(F)F)ccc5[nH]4)cc3)cc2)cc1.O=C(O)C(F)(F)F	99%
Cn1c(N)cc(-c2ccc(Br)cc2)c2c(=O)nc(N)nc1-2	57%
COc1ccc(N2CCN(CCCCNC(=O)c3ccc(NC(=O)c4ccc(Cl)c(Cl)c4)cc3)CC2)c(OC)c1	98%
COc1ccc2nccc([C@@H](O)CN3CCC(NC(=O)c4cccc(-c5cc(C)no5)c4)CC3)c2c1	89%
Fc1cccc(C=NN=c2cc[nH]c3ccccc23)c1	72%
CC(C)C(=O)n1ncc2c3c(N)nc(N)nc3ccc21	3%
O=C(Nc1ccccc1)Nc1cccc(-c2cc(CNCCc3ccccc3)sc2-c2ccncc2)c1	84%
CON=Cc1sc(CNCCCN=c2cc(O)c3ccccc3[nH]2)c(C)c1Br.Cl	63%
N#Cc1ccc(N2CCN(Cc3ccc(-c4ccc(-c5nc6ccccc6[nH]5)s4)cc3)CC2)nc1.O=C(O)C(F)(F)F	63%
